Screens from PubChem.
Sampled rows, rich in hits. Any-hit rate of the full collection: about 2.6%.
Cruzain inh noDet = inhibitors of Trypanosoma cruzi cruzain without detergent. P25779. purified cruzain, Z-FR-AMC fluorescence, no detergent. AID 1476. Potency, µM, for inactives: max response, negative = inhibition, actives largely listed as inhibitors. 2.3% of 200,000 active;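 further: plate controls were enzyme without inhibitor for no effect and buffer without enzyme for full effect; nearly all actives have a fitted effect of over 40% in size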
Target sequence (P25779 123-467 limits assumed): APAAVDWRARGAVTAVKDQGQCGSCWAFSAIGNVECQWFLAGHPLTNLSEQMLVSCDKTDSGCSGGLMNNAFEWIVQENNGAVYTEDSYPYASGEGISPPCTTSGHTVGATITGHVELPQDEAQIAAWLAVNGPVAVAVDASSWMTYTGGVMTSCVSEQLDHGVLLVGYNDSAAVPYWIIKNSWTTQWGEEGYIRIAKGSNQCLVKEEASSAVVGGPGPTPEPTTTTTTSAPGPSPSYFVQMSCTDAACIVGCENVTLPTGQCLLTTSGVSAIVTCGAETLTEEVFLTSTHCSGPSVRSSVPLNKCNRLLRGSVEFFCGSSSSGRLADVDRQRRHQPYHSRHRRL
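Detergent-free condition (0.00005% Triton X-100) in acetate buffer pH 5.5 with DTT. 1.5 nM enzyme and compound were pre-mixed 15 min, then 2 uM Z-FR-AMC substrate added; reaction progress from fluorescence change between first and third reads (60 s).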
Cruzain Triton = blocks cruzain activity in presence of Triton detergent; P25779; purified cruzain, Z-FR-AMC fluorescence, 0.01% Triton; Potency, µM, inactives show max response, negative = inhibition, usual class: inhibitors; 0.43% of 200,000 active;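 further: plate controls were neutral wells for no effect and buffer without enzyme for full effect; nearly all actives have a fitted effect of over 40% in size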
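Detergent-containing run (0.01% Triton X-100) in acetate buffer pH 5.5 with 5 mM DTT: enzyme at 1.5 nM final, 15 min compound preincubation at room temperature, then 2 uM Z-FR-AMC substrate. Activity taken as 60 s fluorescence increase at 360/450 nm.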
* = called active by the depositor; ? = inconclusive. The call rests on the fitted dose curve; in most records, active means well fitted curve in the direction sought with a large enough effect; inconclusive means small, poorly fitted or top-dose-only effect, or another doubt; inactive means no such curve, though single readings can be large; an effect the other way counts as inactive or inconclusive. Potency means the concentration at half of the fitted maximal effect.

SMILES	Cruzain inh noDet	Cruzain Triton
COc1cc(C(=O)Nc2ccc3c(c2)Cc2cc(NC(=O)c4cc(OC)c(OC)c(OC)c4)ccc2-3)cc(OC)c1OC	8%	-2%
CCn1c(NC(=S)Nc2ccccc2)nc2ccccc21	25µM*	-2%
OC[C@@H]1[C@@H](c2ccc(Cl)cc2)C(c2cccc(Cl)c2)=NN1c1ccccc1	25µM*	2%
COc1cccc(Nc2sc(C(=O)c3ccc(F)cc3)c(N)c2C(=O)NCc2ccc(Cl)cc2)c1	-16%	-3%
O=C(COC(=O)/C=C/c1ccc(OC(F)F)cc1)Nc1ccc(S(=O)(=O)N2CCCC2)cc1	-1%	-3%
COC(=O)c1cccc(-n2nnnc2SCC(=O)Nc2nc3c(s2)CCCC3)c1	?	-2%
COc1ccc2[nH]cc(CCNc3ccnc(-c4cccc(NS(C)(=O)=O)c4)n3)c2c1	0%	-4%
CCOC(=O)c1cc(-c2ccccc2)n(-c2cccc(C(=O)N(C)c3ccc(C)cc3)c2)c1C	-4%	-4%
COc1ccc(OC)c(NS(=O)(=O)Cc2ccccc2)c1	32µM*	-2%
Cc1ccnc(NC(=S)NC(=O)/C=C/c2ccc(Cl)cc2)c1	4µM*	3%
COc1cccc(Cn2c(=O)c(-c3cc(F)cc(F)c3)nc3cnc(N4CCOCC4)nc32)c1	-12%	7%
Cc1nc(C)c(CCNC(=O)c2cccc(Cl)c2)s1	-29%	?
O=c1oc2ccccc2cc1-c1csc(NN=C2CCCCC2)n1	20µM*	-26%
CCOC(=O)c1c(-c2ccc(C)o2)csc1NC(=O)CSc1nnc(C)s1	?	-7%
Cc1ccc(OCC(=O)Nc2ccc(O)c(C(=O)O)c2)cc1C	-8%	1%
COc1ccc(OC)c(NC(=O)c2cnc(Nc3ccc(C)c(Cl)c3)c3ccccc23)c1	6.3µM*	-4%
Cc1ccc2occ(CC(=O)N(Cc3ccccc3Cl)C3CCS(=O)(=O)C3)c2c1 (stereo not given)	7%	-7%
Cc1cc(=O)oc2cc(OC(C)C(=O)N3CCOCC3)ccc12 (stereo not given)	-13%	-23%
C=CCNc1oc(/C=C/c2ccccc2)nc1C#N	?	32µM*
COc1ccc(S(=O)(=O)Nc2nc3ccccc3nc2Nc2ccc3c(c2)OCO3)cc1	?	-5%
Cc1ccc(NC(=O)Cn2c(=O)nc(-c3ccccc3)c3ccccc32)cc1	5%	-1%
Clc1ccccc1CN1CCN(c2ccccc2Cl)CC1	8%	-3%
Cc1nc(C(=O)Nc2cccc(Cl)c2)nn1-c1cc(OC(C)C)c(Cl)cc1Cl	?	-1%
C=CCOC(=O)N[C@@H](Cc1ccccc1)/C(C(=O)OC)=C(\C)NCc1ccccc1	-9%	2%
COC(=O)C(C)NC(=O)N1CCN(c2nnc(C)c3c(C)n(-c4ccc(Cl)cc4)nc23)CC1 (stereo not given)	-3%	-1%
SMILES	Cruzain inh noDet	Cruzain Triton
N#Cc1cccc(NC(=O)c2nc(-c3ccccc3)n(-c3ccccc3)n2)c1	-9%	1%
Cc1ccc(-c2nnc3ccccc3c2C(=O)Nc2ccc(F)cc2)cc1	-10%	-1%
COC(=O)c1ccccc1NC(=O)Cn1c(=O)n(CCC(=O)NCc2ccc3c(c2)OCO3)c(=O)c2ccccc21	-4%	-2%
COc1ccc(C)cc1NC(=O)Nc1ccc(Br)cn1	25µM*	3%
CC1(CC(=O)O)O[C@H]2CCCCC[C@H]2O1 (stereo partly drawn) (tested in a mixture with another compound)	1%	16%
Cc1cccc(NC(=O)CN2C(=O)S/C(=C\C(=O)Nc3ccc(Cl)cc3)C2=O)c1	13µM*	-1%
Cc1cc(=O)oc2cc(NC(=O)c3cc4ccccc4o3)ccc12	10µM*	2%
COc1ccc(Nc2ncnc3c2cnn3-c2ccc(C)cc2)cc1Cl	8%	4%
CCOc1ccccc1NC1=C(Cl)C(=O)N(c2ccccc2)C1=O	-12%	-7%
COc1ccc(C(=O)N/N=C/c2ccc(OC)c(CN3CCN(c4ccc(F)cc4)CC3)c2)cc1	6%	-10%
CC1=Nc2cc(C(=O)NCCc3ccc(Cl)cc3)ccc2Sc2c(C)ccc(C)c21	25µM*	-1%
COc1ccc(-n2c(/C=C/c3cccc(C(F)(F)F)c3)nc3ccccc3c2=O)cc1Cl	-4%	0%
CNC1=CN=C(c2ccccc2)c2cc(Cl)ccc2N1	-5%	0%
C#CCOCCOCCOCCNc1nc(N2CCN(C(=O)[C@H]([C@@H](C)CC)n3cc(CCCN=C(N)N)nn3)CC2)nc(N2CCN(C(=O)[C@H](CCCCN)n3cc(CCCC)nn3)CC2)n1	?	25µM*
C#CCCCC(=O)Nc1ccccc1	-2%	2%
O=c1cc(NCc2ccccc2)nc2n1CCCS2	25µM*	-3%
